# Source: PubChem BioAssay (NCATS)
# Inconclusive results are not listed. The source made the active and inactive calls. Calls follow the shape of the dose curve; as a rule, active = well fitted inhibition curve with a large enough effect; inconclusive = small, poorly fitted or top-dose-only effect; inactive = flat fitted curve, though single readings scatter.
# Experiment: P-glycoprotein substrates identified in KB-8-5-11 adenocarcinoma cell line, qHTS therapeutic library screen (AID 1346987); also: nearly all actives have a fitted effect of over 65% in size
# Details: KB-8-5-11 (P-gp overexpressing) viability, CellTiter-Glo, 72 h; series mostly up to 44.5 µM; activity change, negative = cytotoxicity: at the top concentration
# Procedure, shortened: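 Human cervical adenocarcinoma KB-8-5-11 cells, selected in colchicine to over-express P-gp and assayed without it, were exposed for 72 h to titrated compounds. An ATP-based luminescent viability signal gave AC50.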
# % is scaled to controls: 0 for no effect and ±100 for the full control effect.
SMILES,outcome,"activity change, negative = cytotoxicity"
COC(=O)C[C@H]1C(C)(C)[C@H](OC(=O)C(C)C)[C@@]2(O)C(=O)[C@]1(C)C1CC[C@]3(C)C(CC(=O)O[C@H]3c3ccoc3)[C@]13O[C@@H]32 (stereo partly specified),inactive [at 17.3 µM],
C[C@@H]1O[C@@H](O[C@H]2[C@H](OC(=O)[C@]34CCC(C)(C)C[C@H]3C3=CCC5[C@@]6(C)C[C@H](O)[C@H](O[C@@H]7O[C@H](CO)[C@@H](O)[C@H](O)[C@H]7O)[C@@](C)(CO)C6[C@H](O)C[C@@]5(C)[C@]3(C)CC4)OC[C@H](O)[C@@H]2O)[C@H](O)[C@H](O)[C@H]1O[C@@H]1OC[C@@H](O)[C@H](O[C@@H]2OC[C@](O)(CO)[C@H]2O)[C@H]1O (stereo partly specified),,6.69% [at 9.29 µM] (inactive)
C/C=C/c1ccc(O[C@@H]2O[C@H](CO)[C@@H](O)[C@H](O)[C@H]2O)c(OC)c1,,-12.3% (inactive)
O=C(O)C1CN(Cc2ccc(-c3nc4cc(Cc5ccccc5F)ccc4s3)c(F)c2)C1,,0.617% [at 9.29 µM] (inactive)
C[C@@H]1O[C@@H](O[C@H]2[C@H](O)[C@@H](O)[C@H](OC3CCC4(C)C5CCC(C)(C(CO)OC6OC(CO)C(O)C(O)C6O)CC5=CCC4C3(C)C)O[C@@H]2CO)[C@H](O)[C@H](O)[C@H]1O (stereo partly specified),inactive [at 17.3 µM],
CC(=O)NC1C(OC(C)(C)C2CCC3(C)C=C(C4CCC5C4(C)CC(O)C4OC(C(C)(C)O)CCC45C)CCC3O2)OC(CO)C(O)C1O (stereo unspecified),,3.65% [at 17.3 µM] (inactive)
